According to PubChem BioAssay AID1851 (National Center for Advancing Translational Sciences (NCATS), 2009):
Where “and” joins values, the source holds several entries; their conditions need not be identical. Equal entries are not always repeated. About 5,700 (36%) of roughly 16,000 compounds were called active. Inconclusive results (about 24%) are left out. Calls follow the shape of the dose curve; as a rule, active = well fitted curve in the direction sought with a large enough effect; inconclusive = small, poorly fitted or top-dose-only effect, or effect the other way; inactive = no such curve, though single readings can be large or run the other way. The list shows a part of the results.

Biological target: Cytochrome P450 1A2 (Homo sapiens) (UniProt P05177)
Experiment: Cytochrome panel assay with activity outcomes
Settings: recombinant CYP, pro-luciferin dealkylation, luminescence, p450-cyp1a2; series mostly up to 57.1 µM; activity, negative = inhibition: at the top concentration
% is scaled to controls: 0 for no effect and ±100 for the full control effect.

Cytochrome P450 1A2 (Homo sapiens), sequence (P05177 whole entry, looked up): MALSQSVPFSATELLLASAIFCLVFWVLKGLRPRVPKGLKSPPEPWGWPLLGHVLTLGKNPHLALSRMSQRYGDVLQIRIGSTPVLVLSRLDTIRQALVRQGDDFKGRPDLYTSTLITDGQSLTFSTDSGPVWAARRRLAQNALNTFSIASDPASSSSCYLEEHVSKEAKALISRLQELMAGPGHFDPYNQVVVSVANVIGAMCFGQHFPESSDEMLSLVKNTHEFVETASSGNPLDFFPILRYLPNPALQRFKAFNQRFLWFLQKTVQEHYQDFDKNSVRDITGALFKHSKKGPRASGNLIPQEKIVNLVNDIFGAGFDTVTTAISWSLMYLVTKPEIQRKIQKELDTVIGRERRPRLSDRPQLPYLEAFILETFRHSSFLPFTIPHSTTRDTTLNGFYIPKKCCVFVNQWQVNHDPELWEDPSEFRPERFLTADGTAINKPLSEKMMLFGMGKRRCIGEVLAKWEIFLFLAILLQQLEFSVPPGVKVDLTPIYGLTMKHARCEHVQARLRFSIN

AC50, active:
O=C(NNC(=S)NCc1ccco1)c1ccc(Cl)s1 22400 nM
Cc1ccc(N=Cc2cc(C)n(C3CCCC3)c2C)cc1 10000 nM
Clc1cccc(Cl)c1CSc1nnc(/C=C/c2ccccc2)o1 4470 nM
O=C(Cc1ccccc1)NC(=S)Nc1cc(C(F)(F)F)ccc1Cl 2000 nM
Cc1cc2ncn(/N=C/c3ccc([N+](=O)[O-])o3)c2cc1C 10000 nM
Cc1nc(NCc2ccco2)c2c3c(sc2n1)CCC3 2510 nM
C=Cc1c(C)c2cc3[nH]c(cc4nc(cc5nc(cc1[nH]2)C(C)=C5CCC(=O)O)C(CCC(=O)O)=C4C)c(C)c3C=C 6310 nM
O=C(CN1CCCC1)N/N=C/c1ccc(-c2cccc(Cl)c2)o1 8910 nM
CCC(O)CNc1nc(-n2nc(C)cc2C)nc2sc3c(c12)CC(C)(C)OC3 (centres undefined) 14100 nM
C=CCNc1oc(/C=C/c2ccccc2)nc1C#N 3550 nM
COc1ccccc1-c1cc(C(F)(F)F)nc(S(=O)(=O)CCCC(=O)NC(C)C)n1 2000 nM
COc1ccccc1CNc1ccnc(-c2ccoc2)n1 1580 nM
COCC(=O)N/N=C/c1ccc(Sc2nc3ccccc3s2)o1 15800 nM
Cc1[nH]c(=O)c(C(=O)/C=C/c2ccccc2F)c2c1CCCC2 11200 nM
COc1ccccc1NC(=O)Nc1nnc(-c2ccco2)s1 2000 nM
Cc1cccc(NC(=O)c2onc3c2CCCC3)c1C 2240 nM
CSC1=N/C(=C\c2ccc(C)cc2)C(=O)S1 2820 nM
COc1ccccc1CNc1nc(-c2ccc(N(C)C)cc2)nc2ccccc12 2510 nM
Clc1ccccc1CSc1nnc(-c2ccncc2)o1 794 nM
Cc1oc2c(C)c(O)ccc2c(=O)c1-c1ccc2ccccc2n1 2240 nM
CCCCCCCCCCn1c2c(c(=N)c3c1CCC3)CCC2 14100 nM
O=c1c(-c2ccccc2)nc2cnc(N3CCOCC3)nc2n1C1CC1 3160 nM
COc1ccccc1CNc1ccnc(-c2ccc(C(=O)N(C)C)cc2)n1 12600 nM
COc1cccc(Nc2ncc3nc(C)c(=O)n(Cc4cccs4)c3n2)c1 2510 nM
O=C(Nc1ccc(Cl)cc1)OCc1cc(-c2ccccc2)on1 2240 nM
COc1ccccc1-c1nnc(SCc2nc3ccccc3s2)n1C 14100 nM
COc1ccccc1CNc1nc(-c2cccnc2)nc2ccccc12 1000 nM
COc1ccccc1CNCc1cccs1 251 nM
Oc1c(Cl)cc(C(c2cc(Cl)c(O)c(Cl)c2)C(c2cc(Cl)c(O)c(Cl)c2)c2cc(Cl)c(O)c(Cl)c2)cc1Cl 794 nM
CC(C)NC(=O)c1ccc2c(=O)n(Cc3ccco3)c(=S)[nH]c2c1 15800 nM
O=C1c2ccccc2C(=O)N1CCCSc1ccccc1 1000 nM
CC1CCc2c(C(=O)Nc3nccs3)csc2C1 (centres undefined) 1000 nM
O=C(O)CCCc1ccc2ccc3ccccc3c2c1 2000 nM

AC50, inactive:
Cc1ccc(CS(=O)(=O)CCC(=O)NCc2ccccn2)cc1

activity, negative = inhibition, inactive:
N[C@H](C(=O)O)[C@@H](O)c1cnc[nH]1 -2.61% [at 11.4 µM]
CCCCOc1ccc(-c2nnn(CC(=O)c3c[nH]c4ccccc34)n2)cc1 9.73%
CC1CCN(CCc2nc3cc(NC(=O)NC4CCCCC4)ccc3n2C)CC1 3.24%
OC[C@@H]1O[C@H](O)[C@@H](Cl)[C@H](O)[C@@H]1O 1.58%
COc1cccc(C(CC(=O)Nc2cccc3ccccc23)NC(=O)c2ccccc2)c1 (centres undefined) -7.28%
O=C(O)CCC(=O)N1CCc2cc(S(=O)(=O)N3CCCCC3)ccc21 -10.2%
CC[C@@H](c1ccccc1)n1c(=O)n2n(c1=O)[C@H]1[C@H](O)[C@H]3O[C@@H]3/C(=N/OC/C=C(\C)CCC=C(C)C)[C@@H]1CC2 -18.9% [at 11.4 µM]
Cc1ccc(-c2ccc(=O)n(CC(=O)NCCN3CCCCC3C)n2)cc1 (centres undefined) -19.8%
O=C1[C@@H]2C=CC=CC2=NC(=S)N1CCN1CCC(=C(c2ccc(F)cc2)c2ccc(F)cc2)CC1 -5.13%
O=C(O)C1(Nc2ccc(Cl)cc2)CCCC1 -2.69% [at 11.4 µM]
O=c1c(Cc2ccccc2)c(O)nc2n1CCS2 -10.2%
O=C(O)c1cc(C(=O)C(=O)c2cc(C(=O)O)c(O)c3ccccc23)c2ccccc2c1O -6.52% [at 11.4 µM]
C[N@+]1(CCC(=O)c2ccccc2)CC[C@H]2CC[C@H](C2)C1 -19% [at 11.4 µM]
COc1ccc(N(CC(=O)NCc2cccc(OC)c2)S(=O)(=O)c2c(C)noc2C)cc1 -21.9%
O=C(NC1(C(F)(F)F)C(=O)Nc2c1c(=O)[nH]c(=O)n2-c1ccc(F)cc1)c1cccnc1 (centres undefined) 26.4%
CCOc1ccc(-c2nnn(CC(=O)Nc3cc(OC)ccc3OC)n2)cc1OCC -12.8%
O=C(c1csnn1)N1CCC2(CC1)CN(c1ccncc1)C2 1.41%
C/C(CCN1CCc2nc(-c3ccccc3)c(-c3ccccc3)cc2C1)=N\O[C@@H](C)c1cn([C@H](CO)Cc2ccccc2)nn1 1.6% [at 11.4 µM] and -0.819% [at 11.4 µM]
Cc1ccc(CNC(=O)C2(NC(=O)Nc3ccc(C)cc3)CCCCC2)cc1 6.22%
O=C(c1cc(C(F)(F)F)cc(C(F)(F)F)c1)N1CCC2(CCN(Cc3nccs3)CC2)CC1 -7.63%
CCCOc1ccc(Cn2c(C)nc([N+](=O)[O-])c2SCC(O)COC)cc1[N+](=O)[O-] (centres undefined) -20.4%
OCCN1CCN(CCOc2cccc(Cl)c2)CC1 -16.3%
Cc1ccc(S(=O)(=O)O/N=C2/CCCc3occc32)cc1 -10%
C/C(CCN1CCCCc2nc(C)c(C)cc21)=N\OC[C@@H](O)COCc1ccco1 -9.9% [at 11.4 µM]
COc1ccc(-n2nc(C(=O)NCC(=O)Nc3ccccn3)c3ccccc3c2=O)cc1 -4.65%
C[C@@H](NCc1cc(Br)cc2[nH]c(=O)c(=O)[nH]c12)P(=O)(O)O -9.6%
CCCNC(=O)OC[C@@H]1O[C@H](CCO/N=C(\C)CCC(=O)OC[C@@H]2O[C@H](c3ccccc3)C=C[C@@H]2Oc2ccc(OC)cc2)C=C[C@@H]1Oc1ccc(OC)cc1 -2.5% [at 11.4 µM]
C/C(=C/C(=O)NCc1ccccc1)C(=O)O -3.03%
COCC(=O)N1CCC2(CC1)CCN(c1ccccn1)CC2 -5.05%
CC(=O)Nc1ccc(NC(=O)c2ccccc2CC[N+](=O)[O-])cc1 -12.1%
